Measurements published in ChEMBL document CHEMBL4888484, “Replenishing the malaria drug discovery pipeline: Screening and hit evaluation of the MMV Hit Generation Library 1 (HGL1) against asexual blood stage Plasmodium falciparum ,using a nano luciferase reporter read-out” (2022).
In all, about 4,800 compounds went through this assay and about 410 (8.5%) showed an effect of 50% or more. For the sample, strong results were picked, then their nearest neighbours and some compounds at random.

What follows are compounds tested on Plasmodium falciparum (assay: Confirmatory screen in NF54 pLDH assay, in single point, at 2uM, 72h). Settings: timepoint 72 hour.
Assay type: functional, Erythrocyte

| Compound | % Inhibition [%] |
| --- | --- |
| CNc1nc(NCCc2ccccc2)nc2ccccc12 | 92 |
| O=C(c1coc(-c2ccccc2)n1)N1CCc2cc(Br)ccc21 | 1 |
| CC(=O)N(CCN1CCOCC1)[C@H]1CCN(S(=O)(=O)c2cccc(Cl)c2)C1 | 9 |
| COc1ccc(CNC(=O)c2sc(Nc3ccc(C)cc3C)nc2C)c(OC)c1 | -2 |
| C[C@H]1C(=O)N(C)C[C@@H](CNS(=O)(=O)c2ccccc2)N1Cc1cccnc1 | 9 |
| COc1ccc(NC(=O)CC(C)(C)CC(=O)O)cc1 | 10 |
| O=C(N[C@@H](N1CCOCC1)C(Cl)(Cl)Cl)c1ccccc1Cl | 8 |
| Cc1ccc(C)c(NC(=O)CC(=O)O)c1 | -8 |
| O=C(N[C@@H](CN1CCCC1)c1ccccc1)N1CCC(c2ccn[nH]2)CC1 | 43 |
| O=C1CCC(Nc2ccc(Br)cn2)C(C2CC2)N1 (stereo not given) | 15 |
| O=C(Nc1c(S(=O)(=O)c2ccccc2)c2nc3ccccc3nc2n1CCc1ccccc1)c1ccc(Cl)cc1 | 96 |
| O=C(NCCOc1cccc(F)c1)c1cccnc1NC1CCCC1 | 1 |
| Clc1ccc(-c2noc(CN(Cc3cccs3)Cc3cccs3)n2)cc1 | 6 |
| CCCN(CC(=O)O)S(=O)(=O)c1cccc(C)c1Br | -23 |
| Cc1ccccc1[C@H]1CC(=O)Nc2c1c(C)nn2-c1nncc(-c2ccc(Cl)cc2)n1 | 15 |
| Cc1nn(C)c(C)c1-c1cc(C(=O)Nc2cc(F)ccc2F)c2c(C)nn(C)c2n1 | 2 |
| Cc1ccc(CNC2CCN(C)CC2)c(OCc2ccco2)c1 | 3 |
| CN1CCCN(c2ccc(NC(=O)c3nn(-c4ccccc4)c(=O)c4ccccc34)cc2F)CC1 | 68 |
| CCOC(=O)c1cnn(C)c1S(=O)(=O)N1CCCCC1 | 2 |
| CN(CC(=O)Nc1ccccc1C(F)(F)F)C1CNC1 | 8 |
| C[C@H](NC(=O)c1cocn1)c1ccccc1NC(=O)c1cocn1 | -7 |
| O=C(Nc1cc(N2CCCS2(=O)=O)ccc1O)c1cccc(Oc2cccc(C(F)(F)F)c2)c1 | 97 |
| Cc1nc2nnnn2c(C)c1C/C=C/c1ccccc1 | 8 |
| Cc1cc2ncn(CN3CC[C@@H](NC(=O)OC(C)(C)C)C3)c2cc1C | -7 |
| CN1c2cc(C(=O)N3CCN(c4ccccc4Cl)CC3)ccc2C(=O)N2CCCC[C@H]21 | 5 |

| Compound | % Inhibition [%] |
| --- | --- |
| Cc1cc(C)cc(-n2c(=O)c3sccc3n(CC(=O)NCc3ccccc3Cl)c2=O)c1 | -17 |
| Cc1nc2cc3c(cc2n1CC(=O)Nc1ccc(Cl)cc1)OCCCO3 | 15 |
| Cc1ccc(O)c(CNCC2(c3ccccc3Cl)CCOCC2)n1 | 98 |
| COC[C@H]1[C@H](NC(=O)c2ncc(F)cc2F)[C@H]2CCO[C@H]21 | -17 |
| CCC1CCCC(NS(=O)(=O)CCC(C)(C)C)C1 (stereo not given) | -12 |
| Cc1ccc(S(=O)(=O)Nc2ccccc2-c2nnc(-c3c(NS(=O)(=O)c4ccc(C)cc4)ccc4ccccc34)o2)cc1 | -13 |
| C[C@H]1Cc2cc(C(=O)NCc3nc(C(F)(F)F)n[nH]3)ccc2O1 | 10 |
| Oc1cc(OCc2ccccc2F)ccc1-c1[nH]ncc1-c1ccccc1 | 72 |
| COc1ccc(CCc2nc(NC(=O)c3[nH]nc4c3CCC4)n[nH]2)cc1 | -15 |
| Cc1ccnc(CNC(=O)N[C@H]2CCc3ccc(F)cc32)c1 | -12 |
| O=C(C[C@H](NCCO)C(=O)O)c1ccc2c(c1)CCCC2 | 2 |
| Cc1ccc(CN2C(=O)NC3(CCCCC3C)C2=O)c(OCC2CCOC2)c1 (stereo not given) | 6 |
| Cc1cc2nc(C)c(=O)n(Cc3ccc(C(=O)NCc4ccco4)cc3)c2cc1C | 8 |
| Cc1ccc2nc(-c3cc4ccccc4o3)cn2c1 | 52 |
| Cc1nc(NC(=O)c2ccn(COc3ccc(F)c(Cl)c3)n2)sc1C | -8 |
| CCn1cc(S(=O)(=O)N(C)Cc2nn(CC)cc2Cl)cn1 | 8 |
| Cc1cc(F)ccc1-n1ccc(C(=O)N(C[C@H]2CCOC2)C2CC2)n1 | -12 |
| CCn1nccc1C(=O)N1CC[C@H](CC(=O)NCc2ccncc2)C1 | 6 |
| CN1CCCN(c2ccnc3ccsc23)CC1 | 39 |
| CNC[C@H]1CCCN1C(=O)c1ccc(-c2noc(C(F)(F)F)n2)cc1 | 12 |
| Cc1ccn2c(CN3CCN([C@H]4CCN(Cc5ccccc5)C4)CC3)c(C)nc2c1 | 9 |
| C[C@H](C(=O)Nc1nccn2ccnc12)c1ccccc1 | 3 |
| O=C(NCC(F)(F)F)Nc1ccc(CO)cc1 | 3 |
| O=S(=O)(c1ccccc1C(F)(F)F)N1CC[C@]2(CCN(c3cccnc3)C2)C1 | 10 |
| Cc1nsc2ncc(C(=O)N3CCC(C)CC3)c(N3CCC(C(=O)Nc4cc(F)ccc4F)CC3)c12 | 44 |

| Compound | % Inhibition [%] |
| --- | --- |
| COc1cccc(NC(=O)Cn2c(=O)n(C)c(=O)c3sc(N4CCCC4)nc32)c1 | 1 |
| Nc1ncc(C(=O)N2CCC3(CCCCCC3)C2)s1 | 98 |
| O=C(CN1CCOCC1)N1CCN(CCCOc2ccccc2)CC1 | 9 |
| Brc1cncnc1NC1CC1 | 9 |
| COCCCn1c(NS(=O)(=O)c2ccc3ccccc3c2)c(S(=O)(=O)c2ccc(C)cc2)c2nc3ccccc3nc21 | 16 |
| COc1cccc(-c2cc(C(=O)N3CCCN(C(=O)c4cc(-c5cccc(OC)c5)nc5ccccc45)CC3)c3ccccc3n2)c1 | -26 |
| C=CCOc1cc(C(=O)N2CCCCC2)cc2occc12 | 11 |
| COc1ccccc1N1CCN(Cc2nc3ccccc3c(=O)n2-c2ccc(F)cc2)CC1 | 12 |
| Cc1cc2[nH]ncc2cc1NC(=O)c1ccco1 | 9 |
| CCN(CC)C(=O)c1cc(C)n(-c2ccc3c(c2)OCCO3)c1C | -3 |
| COc1ccc(C)cc1NC(=O)N1CC(c2nc(C(C)C)nn2C)C1 | 1 |
| N#Cc1ccc2c(c1)N(Cc1ccccc1F)C(=O)[C@@H]1CCCN21 | 7 |
| COc1ccc(C(=O)N(C(=O)c2ccc(OC)cc2)c2c3c(nc4ccccc24)CCCC3)cc1 | 61 |
| Cc1cc(C)n(-c2ccc(N3CC4CCC3C4)nc2)n1 (stereo not given) | -2 |
| Fc1cc(Cl)cnc1N1CCC2(CCOCC2)C1 | 12 |
| Cc1cc(CN(C)c2cc(C3CC3)nc(N(C)Cc3cc(C)on3)n2)no1 | -11 |
| Cc1ccc(-c2nn3c([C@H]4CCCN(C)C4)nnc3s2)cc1C | -8 |
| Cc1cc(CS(=O)(=O)[C@@H](C)C(=O)NCC(C)C)on1 | 12 |
| O=c1cc(N2CCN(C3CCCC3)CC2)cnn1Cc1ccccc1 | -19 |
| CN(Cc1ccc(-c2ccccc2)cc1)c1cc([C@H]2C[C@@H](N)C2)nc(N)n1 | 54 |
| O=C1c2cc3ccccc3c(-c3ccccc3)c2C(=O)N1c1ccccc1 | -16 |
| N#Cc1cccc(-c2c[nH]c(CNc3nc4cc(C(F)(F)F)ccc4s3)n2)c1 | 7 |
| CN(C(=O)Cn1c(=O)n(-c2cc(F)cc(F)c2)c(=O)c2sccc21)c1ccccc1 | 9 |
| COc1ccc2c(c1)[n+](CC(=O)c1ccc(-c3ccc(Br)cc3)cc1)c(CO)n2C | 54 |
| CC(C)CN1C(=O)CC[C@@H](C(=O)NCCCN2CCOCC2)[C@@H]1c1cccnc1 | -17 |

| Compound | % Inhibition [%] |
| --- | --- |
| CCCc1cc(-c2nc(-c3ccc(-n4nc(C)cc4N)cc3)no2)n(C)n1 | 88 |
| N#Cc1cc2cc(Cl)cnc2nc1N1CCCCC1 | 16 |
| Cc1cc(C)cc(-c2cc3nc(C)cc(N4CCC(C(=O)NCc5cccc(F)c5)CC4)n3n2)c1 | 67 |
| CN1N=C(C(=O)NC2CCC3CCCCC3C2)CCC1=O (stereo not given) | -20 |
| Cc1ccnc(Nc2ccc(N3CCNCC3)nn2)c1 | 65 |
| COC(=O)c1cccc(C#Cc2cccc(NC(=O)c3cnc(C)cn3)c2)c1 | -9 |
| Cc1nc2sc(C(=O)Nc3ccc4ccccc4c3)c(N)c2c(C)c1C | 9 |
| CCn1ccnc1C(=O)Nc1ccc(OC)nc1 | 7 |
| Brc1ccc2c(c1)C1CCCCC1N2 (stereo not given) | 9 |
| C[C@@H]1CN(C(=O)NCCc2ccc(C(F)(F)F)cn2)C[C@H](C)O1 | 6 |
| CNc1nc(C)cc(C(=O)Nc2ccc(Cl)cc2NC(C)=O)n1 | 5 |
| Cc1ccnc(N2CCN(S(=O)(=O)Cc3ccon3)CC2)c1 | 15 |
| CCC(C#N)(CC)c1nc(-c2cc(N)nc3ccccc23)no1 | 8 |
| COc1ccccc1N1CCN(CC(=O)Nc2c3c(nc4ccccc24)N(c2cccc(C)c2)CC3)CC1 | -24 |
| COc1ccccc1N(CC(=O)NCCN1CCOCC1)S(=O)(=O)c1ccc(C)cc1 | 7 |
| O=C(Cc1c(Cl)cccc1Cl)N1CC[C@]2(CCOC2)C1 | -19 |
| O=C(O[C@@H](c1ccccc1)N1C(=O)C(C(F)(F)F)(C(F)(F)F)c2ccccc21)C(C(F)(F)F)C(F)(F)F | 12 |
| CN1CC[C@H](CN(C)Cc2ccc3cc(O)ccc3c2)C1 | 36 |
| Cc1cc(Cl)ccc1S(=O)(=O)N1CCc2nnc([C@H]3CCN(C(C)C)C3)n2CC1 | 10 |
| c1ccc(C(c2ccccc2)N2CCN(c3nn4cnnc4c4ccccc34)CC2)cc1 | 65 |
| Cc1cccc(C)c1NC(=O)c1cc(-c2cccc3ccccc23)[nH]n1 | 11 |
| CCC(=O)N(CCN(C)C)Cc1c(-c2ccccc2)noc1N1CCCCC1 | 13 |
| C=Cn1cc[n+](CC(=O)c2ccc(-c3ccccc3)cc2)c1 | 51 |
| COc1nc(NC2CCS(=O)(=O)CC2)ncc1F | 77 |
| COc1ccc2[nH]c3c(c2c1)CCN(C(=O)c1ccc(C)c(C)c1)[C@@H]3c1ccccc1OC | 86 |
